# Measurements as given in PubChem BioAssay AID777 (Sanford-Burnham Center for Chemical Genomics, 2007).
# Out of some 96,000 compounds screened, about 19,000 (20%) were called active. A selection follows. Values without a mark were called inactive.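 Rule for the calls: active = blocking of liver enzyme CYP2C9 beyond about 50% at 5 µM (limit read from the data); inactive = the rest.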
# Molecular target: Cytochrome P450 2C9 (Homo sapiens) (UniProt P11712)
# Assay: blockers of cytochrome P450 2C9 activity – biochemical, luminescence, ADME assay, primary screen (AID 777)
# Conditions: CYP2C9 Supersomes, luciferin-H conversion, at 5 µM, hits give high values
# Cytochrome P450 2C9 (Homo sapiens), sequence (P11712 whole entry, looked up): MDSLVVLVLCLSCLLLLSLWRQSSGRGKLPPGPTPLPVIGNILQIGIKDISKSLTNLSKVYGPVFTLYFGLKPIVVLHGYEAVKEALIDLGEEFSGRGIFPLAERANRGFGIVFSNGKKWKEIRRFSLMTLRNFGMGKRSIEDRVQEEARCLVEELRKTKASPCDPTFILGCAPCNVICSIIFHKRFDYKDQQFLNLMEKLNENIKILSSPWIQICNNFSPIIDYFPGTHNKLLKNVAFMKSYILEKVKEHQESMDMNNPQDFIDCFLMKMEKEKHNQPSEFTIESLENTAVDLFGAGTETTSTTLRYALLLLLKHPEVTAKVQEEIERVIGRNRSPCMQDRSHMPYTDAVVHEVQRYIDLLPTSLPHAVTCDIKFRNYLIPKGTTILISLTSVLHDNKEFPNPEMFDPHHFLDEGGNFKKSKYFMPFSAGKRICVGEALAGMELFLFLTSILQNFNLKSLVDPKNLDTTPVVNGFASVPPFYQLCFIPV
row,SMILES,inhibition
1,O=C(Nc1ccccc1)OCc1cc(-c2ccc(Cl)cc2)on1,16.9%
2,COc1ccc(N2C(=O)CN=C2Nc2cccc(C)c2C)cc1OC,10.9%
3,CCOC(=O)c1cccc(NC(=O)C2CCCN(S(=O)(=O)c3cnc[nH]3)C2)c1 (stereo unspecified),95.6% (active)
4,O=C(/C=C/NNC(=O)c1cccc(Br)c1)c1ccccc1,76.7% (active)
5,CCC(c1nnnn1C1CCCC1)N(Cc1cccs1)Cc1cc2cccc(C)c2[nH]c1=O (stereo unspecified),-52.1%
6,CCOC(=O)/C=c1\s/c(=C\c2ccccc2OC)c(=O)n1CC(=O)N1CCOCC1,2%
7,O=C(CNCCO)NC12CC3CC(CC(C3)C1)C2,-6%
8,CCS(=O)(=O)n1nc(-c2ccc(OC)cc2)nc1SC,42.2%
9,CCCC(CCC(=O)OC)(C(=O)OCC)c1csc(N)n1 (stereo unspecified),30.1%
10,CCC(=O)c1ccc(OCC(O)CN2CC(C)OC(C)C2)cc1 (stereo unspecified),18.3%
11,CS(=O)(=O)c1ccc2nc(NC(=O)C3CCCCC3)sc2c1,7.3%
12,O=C(Cc1ccc(-n2c(=O)[nH]c3ccccc3c2=O)cc1)N1CCN(c2cccc(Cl)c2)CC1,57.5% (active)
13,CCOC(=O)Nc1ccc2c(c1)N(C(=O)CCN1CCN(CCO)CC1)c1ccccc1CC2,-14%
14,COC(=O)c1ccc(CSc2nc3cc(Cl)ccc3o2)cc1,-7.6%
15,COCCNC(=O)C(c1ccc(C)o1)N(Cc1cccs1)C(=O)c1snc(C(N)=O)c1N (stereo unspecified),3.7%
16,O=C(CNS(=O)(=O)c1cccc(C(F)(F)F)c1)Nc1ccccc1F,-19.7%
17,CCn1c(Cc2ccccc2)nnc1SCC(=O)Nc1ccccc1,4%
18,C=CCn1c(SCCOc2ccc(OC)cc2)nnc1C(NC(=O)c1ccc(OC)cc1)C(C)C (stereo unspecified),58.8% (active)
19,CCOC(=O)C1CCCCN1Cc1ccc(OC)c(OC)c1OC (stereo unspecified),29.7%
20,COc1ccc(OC)c(NC(=O)c2cnn(-c3ccccc3Cl)c2NC(=O)c2ccco2)c1,24.5%
21,CC(=C1C(=O)c2ccccc2C1=O)N1CCN(c2ccccn2)CC1,17.1%
22,CC(C)(C)NC(=O)Cn1nnc(-c2ccccc2Cl)n1,-42.7%
23,O=C(c1ccc(F)cc1)c1c[nH]c(C(=O)NCc2cccnc2)c1,45.9%
24,O=C(Nc1ccc2c(c1)OCCO2)C(c1ccc(F)cc1)N1CCCCC1 (stereo unspecified),67.1% (active)
25,O=C(NCCCN1CCOCC1)c1cc2c(s1)CCC2,-6.3%
26,CCOc1cc(-c2noc(CCC(=O)N3CCOCC3)n2)ccc1OC,-11.7%
